# In PubChem BioAssay (NCI):
# This is part of a sample that, as a whole, favours compounds with a hit. Of some 83,000 tested, about 20% had one in any assay.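 The endpoint reported here, percent growth, reads 100 for growth as untreated, 0 for no net growth and -100 for all cells dead.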 Unmarked numbers belong to inactive results. Active and inactive are the calls of the source. How the source made its calls: active means growth percent below 10; inactive means the rest.
# Key:
# Assay in all cases: NCI-60 one-dose screen, 48 h (100 = growth as untreated, 0 = no growth, -100 = all killed)
# Settings in all cases: 10 µM unless noted
# K-562 leukemia = tested on: K-562 leukemia
# MALME-3M melanoma = tested on: MALME-3M melanoma
# MDA-MB-231 breast = tested on: MDA-MB-231 breast
# RXF 393 renal = tested on: RXF 393 renal
# SF-268 CNS = tested on: SF-268 CNS
# SF-295 CNS = tested on: SF-295 CNS
# SF-539 CNS = tested on: SF-539 CNS
# UACC-257 melanoma = tested on: UACC-257 melanoma
# M14 melanoma = tested on: M14 melanoma
# HCT-15 colon = tested on: HCT-15 colon
Structure (SMILES),growth (K-562 leukemia),growth (MALME-3M melanoma),growth (MDA-MB-231 breast),growth (RXF 393 renal),growth (SF-268 CNS) [%],growth (SF-295 CNS),growth (SF-539 CNS),growth (UACC-257 melanoma),growth (M14 melanoma),growth (HCT-15 colon) [%]
CCCCCCCCCCC[C@@H](C[C@H]1OC(=O)[C@H]1CCCCCC)OC(=O)[C@@H](CC(C)C)NC=O,45.2%,89.4%,60.9%,44.1%,65.2,24.7%,63.1%,99.6%,62.6%,34.8
CCOc1ccccc1C(=O)OCC(=O)Nc1cccc(S(=O)(=O)N(C)C)c1,104%,81.5%,110%,64.6%,122,160%,100%,93.6%,107%,123
Cc1nc2c(O)cccc2cc1CO,82.8%,178%,110%,136%,99.8,106%,93.5%,116%,110%,109
CC(C)[C@H]1CC[C@H]2[C@@H](CC[C@H]3[C@](C)(CN)CCC[C@]23C)C1,18.7%,83%,63.6%,86.9%,53.5,80.5%,98.8%,108%,93%,–
O=C1Nc2ccccc2C12Nc1cc(Cl)ccc1S2 (configuration not stated),39.7%,81.8%,85.4%,121%,87.8,78.8%,86.5%,138%,91.6%,–
[O-]/[N+](=C\C=C\c1ccccc1)c1ccccc1,98.1%,158%,102%,405%,101,102%,103%,127%,115%,104
COc1cc(NC(=O)c2cc3ccccc3cc2O)c(OC)cc1Cl,-2.3% (active),-23.7% (active),18.5%,20.9%,27.3,8.57% (active),7.7% (active),-22.2% (active),4.56% (active),13.8
Clc1ccc([C@@H]2C[C@@H]3Cc4cc(Br)c5ccccc5c4N2O3)c(Cl)c1,23.8%,61.7%,89.1%,88.9%,85.8,65.5%,91.4%,66.1%,75.6%,–
CN1CCN(Cc2ccc(NC(=O)c3[nH]ncc3Nc3ccnc4ccnn34)cc2)CC1,34.9%,58.9%,99.9%,51.5%,63.7,88.7%,40.9%,77.9%,57.1%,98
Cc1ccc(NC(=O)Nc2ccc(-c3cccnc3)cc2N2CCC(CO)CC2)cc1,9.37% (active),25.5%,9.31% (active),-34.8% (active),36.5,40.1%,1.34% (active),24.3%,27.1%,20.2
O=C1/C(=C/c2ccc3cccc(Cl)c3n2)SC(=S)N1CCc1ccc(O)cc1,86.2%,74.7%,79.9%,103%,84.9,91.9%,86.9%,100%,90.8%,86.1
O=C(Cn1ccnc1)NC(c1ccccc1)c1ccccc1,98.6%,104%,99.6%,104%,97.7,97.6%,86.2%,104%,102%,101
O=C(Nc1ccc(Cl)cc1)c1cc2c(cc1O)[nH]c1ccccc12,10.9%,23.1%,36.1%,1.97% (active),34.4,-43% (active),12.4%,-21.1% (active),31%,32
CCOc1cccc(C2CC(=O)Nc3cc4c(cc32)OCO4)c1 (configuration not stated),48.2%,83.4%,111%,78.8%,89.4,76%,91.7%,94.5%,102%,77.3
CCN1CCN(c2cc(-c3cn[nH]c3-c3cc(C)cc(OC)c3)nc(-c3cccnc3)n2)CC1,21.9%,91.9%,58.6%,61.2%,87.3,99.9%,83%,84.8%,83.1%,19.2
O=C(Nc1cccc2ccccc12)c1cc2c(cc1Br)OCO2,97.8%,89.4%,102%,126%,104,107%,78.6%,114%,162%,104
COc1cccc(CCC2C(=O)CCCC2=O)c1,109%,115%,114%,134%,98.1,118%,98.8%,108%,113%,108
O=C(CSc1nc2c(n1Nc1ccccc1)-c1ccccc1SC2)Nc1nc(-c2ccc(Cl)cc2)cs1,78%,64.2%,75.1%,98.8%,47.2,45.3%,70.2%,89.5%,59.9%,77.4
CC[C@@H]1OC(=O)[C@H](C)[C@@H](O[C@H]2C[C@@](C)(OC)[C@@H](O)[C@H](C)O2)[C@H](C)[C@@H](O[C@@H]2O[C@H](C)C[C@H](N(C)C)[C@H]2O)[C@](C)(O)C[C@@H](C)[C@@H]2N[C@@H](COCCOC)O[C@H]([C@H]2C)[C@]1(C)O,103%,99.5%,94.6%,116%,112,110%,106%,106%,99.7%,109
c1csc([C@@H]2C[C@@H]3Cc4ccc5ccccc5c4N2O3)c1,93.2%,86.4%,89.1%,104%,108,109%,90.5%,98.7%,99.7%,93.7
O=C(NCCc1ccccc1)C1CCC(=O)N1Cc1ccc(Br)cc1 (configuration not stated),107%,96.7%,114%,106%,106,106%,96%,79.9%,104%,108
Cc1cc(C)c2c(c1)N1OC(C2)C[C@H]1/C=C/c1ccccc1 (some centres not stated),88.2%,103%,101%,115%,107,108%,111%,113%,104%,88.7
CCOC(=O)c1c2c(c(C)n1Cc1ccccc1)-c1nc(N)ncc1CC2,94.2%,168%,79.3%,120%,104,229%,103%,144%,111%,99.4
O=C(CSCC(=O)N/N=C/c1ccccc1O)N/N=C\c1ccccc1O,10.8%,2.43% (active),42.7%,44.8%,28.9,35.5%,25.6%,25.6%,-4.57% (active),22.9
O=C1OC(c2ccc(-c3ccccc3)cc2)=C/C1=C/c1cccs1,87.8%,98.2%,75.3%,84.6%,88.5,95.8%,106%,106%,90.3%,98.1
OCc1nnn(-c2ccccc2)c1CO,132%,122%,107%,104%,105,115%,116%,124%,110%,96.7
O=C(CCc1nnc(Cn2cncn2)o1)c1nc2ccccc2[nH]1,104%,92%,98.7%,121%,105,103%,103%,112%,111%,102
O=C(Nc1ncc([N+](=O)[O-])s1)c1cccc([N+](=O)[O-])c1,23.3%,40.3%,62.3%,25.1%,64.2,23.3%,28.4%,58.6%,44%,47.8
